Data on 40 compounds can be found in PubChem BioAssay (EPA / NIEHS).

Results filed as inconclusive are left out. Calls of active or inactive are those of the source. Rule for the calls: active = hit-call score of the fitted dose curve at least 0.9, where 1 is the maximum; inconclusive = response in the unintended direction; inactive = score below 0.9.

Tested on in the first assay: not listed separately
The experiment in a line: TOX21_p53_BLA_p3_viability: Viability Assessment in the Tox21 HCT-116 p53 Agonism Beta-lactamase Assay, Phase 3 (AID 2283593).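 Note: cells exposed to compound for 16 h before reading.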 The essentials:
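HCT116 cells, 4000/well, dosed 5 h after plating by pin transfer (217-fold dilution from DMSO stock) and incubated 16 h at 37C, 5% CO2. Viability read as ATP luminescence with CellTiter-Glo after 30 min at room temperature.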
As to `COc1ccccc1N1CCN(CCCCNC(=O)c2ccc(-c3ccc(C(C)=O)cc3)cc2)CC1`, the compound was classed as inactive.

Regarding `C[C@]12CC[C@@H]3c4ccc(OS(=O)(=O)O)cc4CC[C@H]3[C@@H]1CCC2=O`, the call was inactive.

On to `O=C1c2ccccc2S(=O)(=O)N1CCCCN1CCN(c2ncccn2)CC1`, for which the compound was called inactive.

For `CN(C)CCCNCCC#N`, the compound was called inactive.

For `COc1cc(-c2ccc(=O)[nH]n2)ccc1OC(F)F`, the compound was called inactive.

With `CCC(=O)O[C@]1(C(=O)CCl)[C@@H](C)C[C@H]2[C@@H]3CCC4=CC(=O)C=C[C@]4(C)[C@@]3(F)[C@@H](O)C[C@@]21C`, the result was inactive.

For `C1C[C@@H]2[C@H]3CC[C@H](C3)[C@@H]2C1`, the outcome was inactive.

On to `COC(=O)CC#N`, for which the compound was called inactive.

`C/C(=N\O)c1ccc(OCC(=O)N2CCCCC2)cc1`: the call was inactive.

As to `O=C1c2ccccc2C(=O)C1c1ccc(Br)cc1`, the compound was classed as inactive.

For the compound `c1ccc2cc3c4ccccc4c4ccccc4c3cc2c1`, the result was inactive.

`CCC(N)(CO)CO`: the compound was classed as inactive.

Consider `C=CCCC=C`, for which the result was inactive.

Turning to `COc1ccc(C2C(=O)c3ccccc3C2=O)cc1`, the result was inactive.

In the case of `CC(=O)Nc1ccc(N)cc1`, the result was inactive.

The target of the next assay is Cellular tumor antigen p53 (Homo sapiens) (UniProt P04637). Nature of the assay: TOX21_p53_BLA_p3_ratio: Tox21 HCT-116 p53 Agonism Beta-lactamase Assay, Ratio, Phase 3 (AID 2283596). Put shortly: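 HCT116 p53-bla cells (4000/well) given compound in DMSO (217-fold dilution) after 5 h, incubated 16 h at 37C. CCF4-AM substrate 2 h at room temperature; 460/530 nm emission ratio, gain fitted against DMSO.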
Chain of Cellular tumor antigen p53 (Homo sapiens) (P04637 whole entry, looked up): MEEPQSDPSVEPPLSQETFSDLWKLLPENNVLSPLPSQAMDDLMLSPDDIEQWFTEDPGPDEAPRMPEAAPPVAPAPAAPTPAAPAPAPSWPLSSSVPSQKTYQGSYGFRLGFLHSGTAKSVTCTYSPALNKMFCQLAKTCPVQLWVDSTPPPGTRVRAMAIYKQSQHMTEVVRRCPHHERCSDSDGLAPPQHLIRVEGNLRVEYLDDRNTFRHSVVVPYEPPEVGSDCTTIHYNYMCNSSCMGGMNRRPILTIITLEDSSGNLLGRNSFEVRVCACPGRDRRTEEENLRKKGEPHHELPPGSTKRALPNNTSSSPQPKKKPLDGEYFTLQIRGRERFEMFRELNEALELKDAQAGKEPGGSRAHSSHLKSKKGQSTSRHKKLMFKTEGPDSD
Consider `Cc1c(C(C)C)c(=O)n(-c2ccccc2)n1C`, for which the result was inactive.

Take `CN(C)c1ccc(/C=C/c2ccc([N+](=O)[O-])cc2)cc1`: the result was inactive.

`CC(=O)O[C@H]1C[C@@]2(C)[C@@H](C[C@@H](O)[C@H]3[C@@]4(C)CC[C@@H](O)[C@@H](C)[C@@H]4CC[C@@]32C)/C1=C(\CCC=C(C)C)C(=O)O`: the result was inactive.

As for `CC(CNC(=O)c1cccnc1)NC(=O)c1cccnc1` (stereo not given), the result was inactive.

As to `OCC=CCO`, the outcome was inactive.

With `c1ccc2cc(C3=NCCN3)ccc2c1`, the result was inactive.

With `CC(=O)OCC(=O)[C@@]1(O)[C@H](OC(C)=O)C[C@H]2[C@@H]3CCC4=CC(=O)C=C[C@]4(C)[C@@]3(F)[C@@H](O)C[C@@]21C`, the outcome was inactive.

Turning to `CCOc1ccc(O)cc1`, the result was inactive.

`Cc1nc2n(c(=O)c1CCN1CCC(c3noc4cc(F)ccc34)CC1)CCCC2`: the result was inactive.

Regarding `CC(C)(C)C1(CCc2ccc(Cl)cc2)CO1` (stereo not given), the result was inactive.

On to `CCOC(=O)[C@H](CCc1ccccc1)N[C@H]1CS[C@H](c2cccs2)CN(CC(=O)O)C1=O`, for which the outcome was inactive.

As for `CN=C(N)NC(=O)Nc1c(C)cccc1C`, the result was inactive.

In the case of `CC(C)SCc1ccco1`, the result was inactive.

For the compound `CN(C)CCOC(c1ccc(Cl)cc1)c1ccccn1` (stereo not given), the outcome was inactive.

On to `O=Cc1ccc(Cl)c(Cl)c1`, for which the result was inactive.

For `CO/N=C(\C(=O)N[C@@H]1C(=O)N2C(C(=O)[O-])=C(C[n+]3ccc(N)n3CCO)CS[C@H]12)c1csc(N)n1`, the result was inactive.

For the compound `CN=C(NC#N)NCCSCc1csc(N=C(N)N)n1`, the result was inactive.

As to `O=C(O)[C@@H]1C[C@H](CP(=O)(O)O)CCN1`, the result was inactive.

Regarding `Oc1ccc(C2(c3ccc(O)cc3)CC3CC2C2CCCC32)cc1` (stereo not given), the outcome was inactive.

Take `CC1(C)CC(OC(=O)CCCCCCCCC(=O)OC2CC(C)(C)NC(C)(C)C2)CC(C)(C)N1`: the result was inactive.

Regarding `CO/N=C(\C(=O)N[C@@H]1C(=O)N2C(C(=O)O)=C(CSC(=O)c3ccco3)CS[C@H]12)c1csc(N)n1`, the outcome was inactive.

Consider `CCC(=O)OC/C=C/c1ccccc1`, for which the result was inactive.

Consider `O=C(O)CCC(=O)c1ccc(-c2ccccc2)cc1`, for which the outcome was inactive.

Turning to `Oc1cc(O)c2c(c1)O[C@H](c1ccc(O)c(O)c1)[C@H](O)C2`, the outcome was inactive.

As to `C[N+](C)(C)CCOC(=O)CCC(=O)OCC[N+](C)(C)C`, the result was inactive.
